From PubChem BioAssay AID488969 (Vanderbilt High Throughput Screening Facility, 2010)
In all, about 110,000 compounds were measured (“z-score”: median about -0.1, highest 2% from about 2 on). This is one part of a sample in which the highest values are shown more often than they occur. The source made the active and inactive calls.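 The calls were made as follows: active = z-score in the third read window above 3 or below -3; inactive = the rest.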

The molecules below were run against Metabotropic glutamate receptor 8 (Rattus norvegicus) (UniProt P70579) (assay: rat mGluR8 modulators via GIRK flux, primary screen, cell-based, thallium flux, HTS (AID 488969)). Details: HEK293 rat mGluR8, GIRK (G protein-gated inwardly rectifying potassium channel) thallium flux, FluoZin2; at 10 µM; stronger effect = higher value; submaximal glutamate (EC20) added with thallium.
Chain of Metabotropic glutamate receptor 8 (Rattus norvegicus) (P70579 whole entry, looked up): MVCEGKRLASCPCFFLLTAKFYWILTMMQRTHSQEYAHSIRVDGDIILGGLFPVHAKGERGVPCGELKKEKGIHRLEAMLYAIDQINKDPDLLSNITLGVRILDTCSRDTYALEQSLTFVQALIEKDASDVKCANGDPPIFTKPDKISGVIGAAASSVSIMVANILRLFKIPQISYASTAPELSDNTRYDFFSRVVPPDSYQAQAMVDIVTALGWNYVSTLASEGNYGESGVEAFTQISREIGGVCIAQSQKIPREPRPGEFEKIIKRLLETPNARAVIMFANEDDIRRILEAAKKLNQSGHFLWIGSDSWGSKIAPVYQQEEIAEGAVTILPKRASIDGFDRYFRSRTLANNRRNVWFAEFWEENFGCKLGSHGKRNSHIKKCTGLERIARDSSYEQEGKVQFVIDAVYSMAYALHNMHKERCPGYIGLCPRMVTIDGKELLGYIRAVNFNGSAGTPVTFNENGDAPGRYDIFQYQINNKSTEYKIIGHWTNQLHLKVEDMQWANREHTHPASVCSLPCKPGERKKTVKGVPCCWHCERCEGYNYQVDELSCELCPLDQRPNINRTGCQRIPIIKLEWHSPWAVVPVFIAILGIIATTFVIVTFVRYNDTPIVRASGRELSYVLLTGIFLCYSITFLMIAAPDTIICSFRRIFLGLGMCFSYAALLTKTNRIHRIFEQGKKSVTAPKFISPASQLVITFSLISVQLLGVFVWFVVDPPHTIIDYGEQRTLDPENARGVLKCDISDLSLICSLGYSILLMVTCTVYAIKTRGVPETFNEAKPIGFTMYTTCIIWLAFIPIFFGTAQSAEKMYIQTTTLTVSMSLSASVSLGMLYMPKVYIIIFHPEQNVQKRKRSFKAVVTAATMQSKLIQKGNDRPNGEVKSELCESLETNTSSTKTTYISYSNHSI

Row | SMILES | z-score
1 | CSc1ccccc1C(=O)Nc1cccc(C(C)=O)c1 | 3.03 (active)
2 | O=C(Cn1nc(-c2ccc(Cl)cc2)c2ccccc2c1=O)Nc1cccnc1 | -0.258
3 | COc1cc(S(=O)(=O)N(Cc2ccc(C)cc2)Cc2ccco2)ccc1-n1cnnn1 | 0.205
4 | O=C(Cc1ccc(Cl)cc1)Nc1cccc(S(=O)(=O)Nc2ccccc2F)c1 | 0.371
5 | Cc1cc(=O)[nH]c(SCC(=O)N2CCCc3ccccc32)n1 | 0.265
6 | O=C(Cn1nnc(-c2ccccc2NC(=O)c2ccccc2)n1)Nc1ccc2c(c1)OCCO2 | 0.418
7 | CC(=O)c1ccc(N2CCN(C(=O)c3ccco3)CC2)c(F)c1 | -0.0315
8 | CCOc1ccc(NC(=O)c2ccco2)cc1 | -0.0362
9 | Cc1cc(C)c(NC(=O)C2CCCN2C(=O)NC2CCCCC2)c(C)c1 (stereo not given) | 1.35
10 | Fc1ccc(/C=N/NC(=S)Nc2ccc(Cl)cc2)cc1F | 6.19 (active)
11 | COc1cc(N)ccc1NC(=O)c1cccs1 | -0.15
12 | CC(C)c1nnc(SCC(=O)NCc2ccc3c(c2)OCO3)n1C | -0.49
13 | CCCCn1c(O)c(N=Nc2ccccn2)c2ccccc21 | 2.97
14 | CC(NS(=O)(=O)c1ccccc1)C(=O)Nc1ccc(S(N)(=O)=O)cc1 (stereo not given) | 0.246
15 | CN1C2C=C3C(C#N)=C(N)C(C#N)(C#N)[C@H](c4c(F)cccc4F)[C@H]3C1CC2 (stereo not given in full) | -0.484
16 | CCNC(=S)N/N=C(\C)c1cc2ccccc2o1 | 8.26 (active)
17 | O=C(CN1CCN(Cc2ccccc2)CC1)N=Nc1c(O)[nH]c2ccccc12 | -0.328
18 | CCn1c(NCc2ccco2)nc2c1c(=O)n(C)c(=O)n2C | 0.397
19 | O=C(CSc1ncnc2c1cnn2-c1ccc(F)cc1)NCc1ccc2c(c1)OCO2 | 0.54
20 | CSc1ccc(C(=S)N2CCN(CCO)CC2)cc1 | 0.0369
21 | N#CCCn1c(SCC(=O)NCC2CCCO2)nc2ccccc21 (stereo not given) | -0.368
22 | Cc1noc(C)c1S(=O)(=O)N1CCC(Cc2ccccc2)CC1 | 2.68

Row | SMILES | z-score
23 | Cc1nn(C)c(C)c1CNC(=O)c1nn2c(c1Cl)NC(c1cccs1)CC2C(F)(F)F (stereo not given) | -0.0188
24 | CC1CCN(C(=S)NC(=O)c2ccccc2)CC1 | 4.42 (active)
25 | CCC1(c2ccc(Cl)cc2)NC(=S)N(c2ccccc2)N1 (stereo not given) | 4.78 (active)
26 | NS(=O)(=O)c1ccc(CCN2C(=O)/C(=C\c3ccc(Cl)cc3)SC2=S)cc1 | 0.283
27 | CCC1=NC(c2ccc(OC)cc2OC)N(O)C1(C)C (stereo not given) | -0.547
28 | O=C1NC(=O)C(=C2CCCCCC2)S1 | 0.367
29 | Cc1cc(C)c2c(c1)-c1c(ssc1=S)C(C)(C)N2C(=O)CN1C(=O)c2ccccc2C1=O | 0.383
30 | COc1cc2c(cc1Cl)/C(=C\CCN(C)C)c1ccccc1S2 | -0.852
31 | O=C(Nc1ccncc1)c1cccc(F)c1 | 0.415
32 | O=C(Cc1cccs1)N(Cc1ccco1)C1(C(=O)NC2CCCCC2)CCCCC1 | 1.89
33 | Cc1cc(C)c2nc(SCC(=O)NCCC3=CCCCC3)cc(C)c2c1 | 3.98 (active)
34 | O=C(C[n+]1cc(-c2ccccc2)n2c1CCC2)N1c2ccccc2Sc2ccccc21 | -0.288
35 | COc1ccc(NC(=O)Nc2ccc(Br)cn2)cc1OC | -0.221
36 | COc1ccc(S(=O)(=O)Nc2ccc(C)cc2)cc1OC | -0.166
37 | COc1ccc(-c2cc(C(F)F)n3ncc(C(=O)N4CCN(C)CC4)c3n2)cc1 | -0.201
38 | COc1ccccc1N1CCc2c(C)nc3c(OC)cccc3c21 | -0.0829
39 | COc1ccc(C2C(C(=O)Nc3cccc(C)n3)c3ccccc3C(=O)N2C)cc1OC (stereo not given) | -0.119
40 | CCC(CC)C(=O)N1CCN(Cc2ccc3c(c2)OCO3)CC1 | -0.17
41 | CC1CCN(S(=O)(=O)c2cc(C(=O)N3CCN(c4ncccn4)CC3)ccc2Br)CC1 | -0.827
42 | CC(C)(C)c1ccc(C(=O)NCC(=O)OCC(=O)Nc2ccc3c(c2)OCCO3)cc1 | 0.131
43 | O=C(NC(=S)N1CCc2ccccc21)c1ccccc1 | 7.58 (active)
44 | Cc1c2cccn2cc[n+]1C | -0.16

Row | SMILES | z-score
45 | CCOC(=O)C1=C(C)NC(=O)NC1c1ccc(C)o1 (stereo not given) | 0.0551
46 | O=C(c1cccc(-n2cnnn2)c1)N1CCOCC1 | -0.145
47 | O=C(COc1cccc2ccccc12)NNC(=O)CSCCO | -0.199
48 | COC(=O)C(CC(C)C)NC(=O)c1ccc([N+](=O)[O-])c(C)c1 (stereo not given) | 2.9
49 | Cc1cc(C(F)F)n2nc(C(=O)Nc3ccc(S(=O)(=O)N4CCCC4)cc3)nc2n1 | -0.187
50 | O=C(Nc1ccccc1)N1CCN(c2ccc(F)cc2)CC1 | 0.147
51 | NCCCCCc1nnc(SCc2ccc(Cl)c(Cl)c2)o1 | 0.93
52 | c1cncc(-c2nc3ccccc3[nH]2)c1 | -0.186
53 | Cc1ccc(C(=O)NNc2nc3ccccc3nc2C(F)(F)F)cc1 | 5.19 (active)
54 | CN(C)S(=O)(=O)N1CCN(C(=O)N(c2ccccc2)c2ccccc2)CC1 | -0.395
55 | O=C1c2ccccc2C(=O)N1c1ccc(-c2nc3ccccc3o2)cc1 | 0.248
56 | CCNc1ccc(S(=O)(=O)N(C)C)cc1NCC(=O)Nc1ccc(Br)cc1F | -0.257
57 | COc1ccc(CNC(=O)c2ccc(-c3ccccc3)cc2)cc1 | -0.113
58 | Cc1cc(=O)n2[nH]c(-c3ccccc3)cc2n1 | -0.312
59 | Cc1cc(NC(=O)c2cnccn2)no1 | -0.0463
60 | CCOC(=O)c1c(-c2ccccc2)[nH]c2ccc(O)cc12 | -0.821
61 | Cc1ccc(C(=O)N2CC(=O)Nc3ccc(F)cc3C2c2ccccc2)cc1[N+](=O)[O-] (stereo not given) | -0.229
62 | O=S(=O)(c1cccc(C(F)(F)F)c1)N1CCC(c2cc(-c3cccc4ccccc34)n[nH]2)CC1 | 1.58
63 | Cn1c(SCC(=O)Nc2ccccc2)nnc1-c1ccc(NC(=O)CCc2ccccc2)cc1 | -0.164
64 | Cc1ccc(Cl)cc1NC(=O)CSC(N)=O | 0.476
65 | CCn1c(SCC(=O)Nc2cccc(NC(C)=O)c2)nnc1C(C)C | -0.322
66 | O=C(Cn1c(C(F)(F)F)nc2ccccc21)OCC(=O)c1c[nH]c2ccccc12 | -0.594

Row | SMILES | z-score
67 | Cc1occc1C(=O)N/N=C/C1=C(N2CCOCC2)C(=C\c2ccc(Cl)cc2Cl)/CC1 | 0.0547
68 | COC(=O)Cc1c(C)nc2nc(-c3ccco3)[nH]n2c1=O | 2.68
69 | O=C(CSc1ccc(-c2ccc(F)cc2)nn1)N1CCN(c2ccccc2)CC1 | -0.139
70 | COc1ccc(CCN2C(=O)C(Oc3ccccc3C)C2c2ccc3c(c2)OCO3)cc1 (stereo not given) | -0.223
71 | CCc1nnc(NC(=O)C2CC(=O)N(c3ccc4c(c3)OCCO4)C2)s1 (stereo not given) | -0.124
72 | CCN(CC)CCNC(=O)CS(=O)Cc1nc(-c2ccc(Cl)cc2)oc1C (stereo not given) | 2.41
73 | CCOC(=O)CSc1cc(CSc2ccccc2)nc(-c2ccccc2)n1 | 4.85 (active)
74 | O=C(NC(=S)Nc1ncc(Br)cc1Br)c1cncc(Br)c1 | 0.278
75 | CCn1c(-c2ccc(C)cc2)n[nH]c1=S | -0.192
76 | CCc1ccccc1NC(=O)c1cc2sccc2n1C | -0.142
77 | O=C1CC(N2CCN(c3nc4ccccc4s3)CC2)C(=O)N1c1cccc(F)c1 (stereo not given) | -0.276
78 | CSc1nc(Sc2ccccc2)c2ccccc2n1 | 4.56 (active)
79 | O=C(NC1CCCCCC1)C1C2C=CC3(CN(Cc4cccnc4)C(=O)C13)O2 (stereo not given) | 0.211
80 | Cc1ccc(C)c(N(CC(=O)NN=C2CCCCCCC2)S(C)(=O)=O)c1 | -0.202
81 | CCOC(=O)CSC1=Nc2ccccc2C2=NC(CC(=O)NCc3ccccc3)C(=O)N12 (stereo not given) | 2.91
82 | CCOC(=O)c1c(C)oc2ccc(O)c(CN3CCCCC3)c12 | 3.52 (active)
83 | CCOC(=O)c1c(NC(=O)CNCCOC)sc2c1CCCC2 | -1.06
84 | CCC(=O)Nc1cccc(NC(=S)NC(=O)Cc2ccccc2)c1 | -0.281
85 | CCS(=O)(=O)c1nc2ccccc2n1CC(=O)N1CCCCC1 | 0.849
86 | COc1cc(NC(=O)c2ccccc2)c(OC)cc1NC(=O)CN1CCCCC1 | -0.781
87 | CN(C)S(=O)(=O)c1cccc(NC(=S)Nc2cc(Cl)cc(Cl)c2)c1 | 8 (active)
88 | Cc1ccc(C)n1NC(=O)c1ccc(Cl)cc1Cl | 0.557

Row | SMILES | z-score
89 | CCCCn1c(SCC(=O)NCCOC)nc2ccc(N3CCOCC3)cc2c1=O | 1.19
90 | O=C(O)CC1C(=O)NCCN1Cc1ccc(F)c(F)c1 (stereo not given) | -0.183
91 | CC1CCCC(C)N1CCCNC(=O)c1cc2c(=O)n(C)c3ccccc3c2n1C (stereo not given) | 2.79
92 | COc1cc2[nH]c(=O)n(CCCCCC(=O)N3CCN(c4ccccc4)CC3)c(=O)c2cc1OC | -0.317
93 | CN1CCN(C(=O)CN(c2cc(C(F)(F)F)ccc2Cl)S(C)(=O)=O)CC1 | 2.63
94 | COCCCn1c(SCc2nnc(-c3ccccc3)o2)nc2sc3c(c2c1=O)CCC3 | -0.256
95 | CSc1ccn(CCC(=O)O)c(=O)n1 | -0.489
96 | COc1ccc(NC(=O)N2CCc3ccccc32)cc1 | 0.323
97 | Cc1cccc(N2CSC3=C(C#N)C(c4ccc(C)o4)CC(=O)N3C2)c1 (stereo not given) | -0.375
98 | O=C(O)c1ccccc1NS(=O)(=O)c1cccc(C(F)(F)F)c1 | -0.814
99 | Cc1ccc(S(=O)(=O)NNc2nc3ccccc3nc2C(F)(F)F)cc1 | -0.286
100 | O=c1c2cc3c(cc2[nH]c(=S)n1Cc1ccco1)OCO3 | 2.77
101 | CC1CC1C(=O)OCC(=O)Nc1ccc(N=Nc2ccccc2)cc1 (stereo not given) | 0.616
102 | CCSc1nnc(NC(=O)C2CCN(S(=O)(=O)c3ccccc3C(F)(F)F)CC2)s1 | -0.565
103 | O=C(CSc1nc2nc3c(cc2c(=O)n1-c1ccccc1)CCCC3)Nc1ccccc1 | -0.468
104 | CCOC(=O)c1c(-c2ccccc2)oc2ccc(OC)cc12 | 0.0333
105 | CCOc1ccc(N(CC(=O)N2CC=C(c3ccccc3)CC2)S(=O)(=O)c2c(C)noc2C)cc1 | -0.285
106 | COc1ccc(-c2nnc(SC(C)C(=O)NNC(=O)c3ccc(C)cc3)o2)cc1 (stereo not given) | 2.1
107 | O=S(=O)(NCc1cccnc1)c1cccc2cccnc12 | -0.0796
108 | Cc1cc(N2CCOCC2)nc2ccccc12 | -0.0968
109 | CCOc1ccc(NC(=O)CN2CCN(CC(=O)Nc3ccc(F)c(F)c3)CC2)cc1 | -0.0841
110 | O=C(Nc1ccon1)c1ccc(Br)o1 | -0.216
